Screens: PubChem BioAssay, several laboratories
Compounds with a hit are over-represented: about 3.1% of the library has one in this group of screens.
CF NFkB inh: blocks PAF-induced NF-kB reporter in cystic fibrosis cells; 360,000 tested, 0.86% active; inhibition, % at 5 µM; KKLEB NF-kB-GFP reporter, GFP fluorescence overnight;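 active = at least 50% inhibition at 5 µM, scaled per plate between neutral and stimulator controls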;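 also: PAF is a Pseudomonas aeruginosa culture filtrate used as stimulus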
ABHD5 PLIN5 PPI: blocks binding of human ABHD5 to perilipin-5. Split G. princeps luciferase complementation, luminescence, 4 h. 360,000 tested, 0.78% active. inhibition, % at 4 µM. AID 602281. Q00G26+Q8WTS1;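 active = inhibition above the mean inhibition across every tested compound plus 3 SD, cut at about 22% in these data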
Target sequence (Q00G26 whole entry, looked up): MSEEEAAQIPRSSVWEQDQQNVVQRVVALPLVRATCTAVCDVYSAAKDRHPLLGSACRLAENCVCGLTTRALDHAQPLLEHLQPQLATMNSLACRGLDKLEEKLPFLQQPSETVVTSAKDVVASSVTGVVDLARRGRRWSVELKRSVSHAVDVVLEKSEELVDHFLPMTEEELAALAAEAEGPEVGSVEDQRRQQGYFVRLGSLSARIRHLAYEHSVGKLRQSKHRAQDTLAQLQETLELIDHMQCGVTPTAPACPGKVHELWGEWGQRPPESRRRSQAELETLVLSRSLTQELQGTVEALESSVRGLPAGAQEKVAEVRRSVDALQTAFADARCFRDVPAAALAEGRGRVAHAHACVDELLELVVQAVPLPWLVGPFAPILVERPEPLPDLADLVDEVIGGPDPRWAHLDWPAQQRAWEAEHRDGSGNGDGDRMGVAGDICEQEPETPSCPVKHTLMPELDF
Target sequence (Q8WTS1 whole entry, looked up): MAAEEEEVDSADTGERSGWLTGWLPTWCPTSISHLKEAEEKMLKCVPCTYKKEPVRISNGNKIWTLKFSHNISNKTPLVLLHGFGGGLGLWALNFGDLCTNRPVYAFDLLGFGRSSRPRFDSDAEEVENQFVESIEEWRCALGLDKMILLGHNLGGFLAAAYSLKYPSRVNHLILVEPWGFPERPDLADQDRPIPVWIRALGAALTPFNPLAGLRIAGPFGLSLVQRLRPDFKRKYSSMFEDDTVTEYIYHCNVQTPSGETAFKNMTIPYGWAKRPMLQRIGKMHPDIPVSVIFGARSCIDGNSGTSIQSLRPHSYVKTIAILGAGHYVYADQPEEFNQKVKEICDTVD
MITF TRPM1 inh: reduces MITF-dependent TRPM1 promoter luciferase signal; AID 488899; SK-MEL-5 TRPM1 promoter luciferase, 24 h; inhibition, % at 12.5 µM; 330,000 tested, 0.83% active;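 active = mean inhibition across replicates of 60% or more, whatever share of single replicates reaches that level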
Peg3 prom inh: Peg3 promoter activity inhibition; HeLa PEG-Prom luciferase reporter, luminescence, overnight; 360,000 tested, 1.7% active; inhibition, % at 20 µM;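 active = inhibition of at least 50% at 20 µM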
KKLEB cytotox: counter-screen for CF NF-kB inhibitors: cytotoxicity; KKLEB CF airway cells viability, ATPlite luminescence, overnight; active compounds read low; cells stimulated with P. aeruginosa culture filtrate; activity change (cytotoxicity), % at 5 µM; 360,000 tested, 0.36% active;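 active = corrected activity change at or below -50% at 5 µM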
HIF-2a block: inhibitors of HIF-2a; 786-0 RCC cells HIF-2a reporter, luciferase luminescence, overnight; inhibition, % at 18.8 µM; 360,000 tested, 0.72% active; AID 624352;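 active = inhibition of the luminescence signal of 40% or more relative to plate controls, in a single-dose primary screen at 18.75 µM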
Large screens that a line does not name were inactive.

CCOC(=O)C(C(=O)OCC)c1cc(Br)c2noc3c2c1C(=O)c1ccccc1-3	CF NFkB inh 74.9, MITF TRPM1 inh 95.1, Peg3 prom inh 112.8
COc1ccccc1CNC(=O)c1ccc2nc(N3CCOCC3)sc2c1	none
CCc1ccc(C2c3[nH]c4ccccc4c3CCN2C(=O)CN2CCN(CC)CC2)cc1 (centres undefined)	Peg3 prom inh 84.1
COC(=O)C1=C(C)N(Cc2ccccc2)C(=NCC(C)C)N[C@H]1c1cccc(F)c1	Peg3 prom inh 83
c1nc(NCc2ccc3c(c2)OCO3)c2cc(-c3ccc4c(c3)OCCO4)ccc2n1	none
CCOc1ccc(/C=N/NC(=O)c2ccc3nc[nH]c3c2)cc1OC	none (no result: MITF TRPM1 inh)
COc1ccc(/C=C2\C(=O)ON=C2c2ccccc2)cc1	none
CCN(C(=O)c1cnc(N2CCN(c3ncccn3)CC2)c2ccccc12)c1cccc(Cl)c1	none
CCOC(=O)Cc1csc(NC(=O)Cc2ccc([N+](=O)[O-])cc2)n1	none
Cc1cccc2sc(N(CCCN(C)C)C(=O)c3sc4ccccc4c3Cl)nc12	none
CN1C(=O)[C@@H]2[C@@H]3C[C@@H]([C@H]4ON=C(c5ccccc5OCC#N)[C@@H]34)[C@@H]2C1=O	none
CCc1ccc(S(=O)(=O)Nc2ccc(O)c3ccccc23)cc1	CF NFkB inh 94
Cc1nc2ccccc2n1/N=C/c1ccc([N+](=O)[O-])o1	none
C[C@@H](O)Cc1cn(CC(=O)NCCCCCCCCCCC(=O)N2CCNCC2)nn1	none
CC1CN(S(=O)(=O)c2ccc(C(=O)Nc3nc(-c4cc5ccccc5o4)cs3)cc2)CC(C)O1 (centres undefined)	CF NFkB inh 50, KKLEB cytotox -54
O=c1c2c3c(sc2ncn1/N=C/c1ccc([N+](=O)[O-])o1)CCCC3	MITF TRPM1 inh 82
O=C(O)c1ccc(N/N=C/c2cn(Cc3ccc(F)cc3)c3ccccc23)cc1	none
O=C(NC1CCCC1)C(c1ccc(F)cc1)N(Cc1ccc(Cl)cc1)C(=O)CCl (centres undefined)	Peg3 prom inh 62
COc1ccc(CC(=O)Nc2cccc(-c3nnc(-c4ccccc4)o3)c2)cc1OC	Peg3 prom inh 100
Cc1ccc(NC(=O)c2ccc([N+](=O)[O-])o2)c(C)c1	none
CN1CCN(CCCNC(=O)c2ccc(/C=C3\Oc4ccccc4N(Cc4ccccc4F)C3=O)cc2)CC1	Peg3 prom inh 69
CCCCc1ccc(NC(=O)N2CCN(c3cc(C)nc4ccccc34)CC2)c(C)c1	Peg3 prom inh 60
O=C(Nc1nc(-c2ccccn2)cs1)c1ccc(F)c(S(=O)(=O)N2CCOCC2)c1	MITF TRPM1 inh 67
COc1ccc(Nc2nc(N)c(C(=O)c3ccc(OC)cc3)s2)cc1	CF NFkB inh 53
CCOc1ccc(N2C(=O)CC(NNc3nc4ccccc4s3)C2=O)cc1 (centres undefined)	none
CN(c1ccc(Cl)cc1)c1cc(=O)n(C)c2ccccc12	none
CCC(=O)OCC(=O)c1cc(C)n(-c2ccc(Br)cc2)c1C	none
Cc1ccccc1C(=O)c1cccn1CC(=O)NCCCN1CCCCC1	none
O=C(CSc1nc2ccccc2c(=O)[nH]1)Nc1ccc([N+](=O)[O-])cc1	none
NC(N)=N/N=C(\N=Nc1ccccc1)c1ccc(Cl)cc1	Peg3 prom inh 90
CCc1ccc(-n2c(SCC(=O)c3ccc4c(c3)NC(=O)CO4)nc3ccccc3c2=O)cc1	none
COc1ccc(CNCCC(c2ccc(OC(C)C)cc2)C(C)C)cc1OC (centres undefined)	none
COc1ccc(CNCC(O)COc2cccc3c2OC(C)(C)C3)cc1 (centres undefined)	none
COc1ccc(C2c3ccc4ccccc4c3Oc3ncn(CCCO)c(=N)c32)cc1OC (centres undefined)	none
Cc1ccccc1-c1cc(C(=O)Nc2sc(C(=O)OC(C)C)c(C)c2C#N)c2ccccc2n1	CF NFkB inh 56, KKLEB cytotox -54
